A short description of the experiment: NCI Yeast Anticancer Drug Screen. Data for the sgs1 mgt1 strain (AID 161).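 Further: 0% = growth of cultures given vehicle only.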 Conditions: S. cerevisiae sgs1 mgt1 strain, hits give high values. The procedure: Growth inhibition of yeast strains with defined genetic alterations is measured as a screen for potential anti-cancer activity. Selected strains with alterations in DNA damage repair or cell cycle control were exposed to compounds and growth inhibition was measured relative to vehicle treated controls. The strain used in this assay is sgs1 mgt1

The mark [1] stands for this setting: at 5.0 µM (retest, dose inferred, filed as 0.5).
[2] abbreviates: at 50.0 µM (retest, dose inferred, filed as 5.0).

Each structure is given as a SMILES string. This is part of a sample that, as a whole, favours compounds with a hit. Of some 79,000 tested, about 15% had one in any assay. A number with no mark means an inactive call. Active and inactive are the calls of the source. No stated cut-off is given here; in the data, active means growth inhibition above about 70%; inactive means the rest.

Here are results for 14 compounds from PubChem BioAssay (NCI).

Consider `BrC/C=C/C[P+](c1ccccc1)(c1ccccc1)c1ccccc1`, for which the growth inhibition reads like this: under setting [1], 18%; under setting [2], 18%; (at 50.0 µM) 92% (active).

On to `Cn1c(COc2ccc(/C=N/NC(=O)CCC(=O)N/N=C/c3ccc(OCc4c[n+]5ccccc5n4C)cc3)cc2)c[n+]2ccccc12`, for which the growth inhibition was -1% under setting [1], 47% under setting [2] and 63.4% (at 50.0 µM).

For `O=[N+]([O-])c1cccc2nc3ccccc3c(NCCC[N+]3([O-])CCOCC3)c12`, the growth inhibition reads like this: under setting [1], 73% (active); under setting [2], 93% (active); (at 50.0 µM) 79.6% (active).

Take `O=S(=O)(Oc1c(Cl)cc(Cl)cc1Cl)c1ccccc1`: the growth inhibition under setting [1] was 2%, the growth inhibition under setting [2] was 47% and the growth inhibition (at 50.0 µM) is 66.3%.

Take `CC(C)OC(CCC#N)c1ccc(Cl)cc1` (configuration not stated): the growth inhibition was 2% under setting [1], -4% under setting [2] and 56% (at 50.0 µM).

On to `O=Cn1c2ccccc2c2ccccc21`, for which the growth inhibition is, setting by setting: under setting [1], -16%; under setting [2], 46%; (at 50.0 µM) 33.5%.

For `COc1ccc(/C=C2\S/C(=N/Nc3nc(-c4ccccc4)cs3)NC2=O)cc1OC`, the growth inhibition is, setting by setting: under setting [1], -4%; under setting [2], 90% (active); (at 50.0 µM) 95.7% (active).

Consider `CCOC(=O)C(NC(=O)c1ccccc1)[CH](c1ccccc1)[Sn]([c]1ccccc1)([c]1ccccc1)[c]1ccccc1` (configuration not stated), for which the growth inhibition reads like this: under setting [1], -4%; under setting [2], 36%; (at 50.0 µM) 97.3% (active).

With `Cc1cc(NCCCN(C)C)c2ccc3c(ccc4c(NCCCN(C)C)cc(C)nc43)c2n1`, the growth inhibition runs as follows: under setting [1], 7%; under setting [2], 81% (active); (at 50.0 µM) 18.6%.

Regarding `Cc1ccc2oc(-c3cccc(N)c3)nc2c1`, the growth inhibition reads like this: under setting [1], 10%; under setting [2], 48%; (at 50.0 µM) -18.8%.

As to `O=C1c2ccc(O)cc2C(=O)c2c(O)ccc(O)c21`, the growth inhibition under setting [1] is 50%, the growth inhibition under setting [2] was 90% (active) and the growth inhibition (at 50.0 µM) is 77.2% (active).

Take `NNc1nnc(-c2ccccc2)nc1Cc1ccccc1`: the growth inhibition is, setting by setting: under setting [1], -7%; under setting [2], 95% (active); (at 50.0 µM) 82.9% (active).

On to `O=C1C=CC(=Nc2ccc3c(c2)Cc2cc(Cl)ccc2-3)O1`, for which the growth inhibition is 49% under setting [1], 100% (active) under setting [2] and 99.5% (active) (at 50.0 µM).

As for `CN(C)CCNC(=O)c1cccc2nc3c(ccc4ccccc43)nc12`, the growth inhibition under setting [1] is 3%, the growth inhibition under setting [2] is 37% and the growth inhibition (at 50.0 µM) was 40.2%.
